Source: PubChem BioAssay (University of Kansas High Throughput Screening Laboratory)
A selection: hits, their analogues and other compounds. The true share with any hit is near 3.6%.
Pf apPOL block – Pf-apPOL DNA polymerase inhibition; 210,000 tested, 0.25% active; Recombinant Pf-apPOL, molecular beacon fluorescence, 1.5 h; inhibition, % at 10 µM
mHTT-CaM PPI inh – inhibitors of human mutant huntingtin-calmodulin interaction. P42858. AlphaScreen His-mHTT/GST-CaM binding, luminescence. inhibition, % at 15 µM. 190,000 tested, 3.6% active. AID 1671202
Target sequence (P42858 whole entry, looked up, change not shown): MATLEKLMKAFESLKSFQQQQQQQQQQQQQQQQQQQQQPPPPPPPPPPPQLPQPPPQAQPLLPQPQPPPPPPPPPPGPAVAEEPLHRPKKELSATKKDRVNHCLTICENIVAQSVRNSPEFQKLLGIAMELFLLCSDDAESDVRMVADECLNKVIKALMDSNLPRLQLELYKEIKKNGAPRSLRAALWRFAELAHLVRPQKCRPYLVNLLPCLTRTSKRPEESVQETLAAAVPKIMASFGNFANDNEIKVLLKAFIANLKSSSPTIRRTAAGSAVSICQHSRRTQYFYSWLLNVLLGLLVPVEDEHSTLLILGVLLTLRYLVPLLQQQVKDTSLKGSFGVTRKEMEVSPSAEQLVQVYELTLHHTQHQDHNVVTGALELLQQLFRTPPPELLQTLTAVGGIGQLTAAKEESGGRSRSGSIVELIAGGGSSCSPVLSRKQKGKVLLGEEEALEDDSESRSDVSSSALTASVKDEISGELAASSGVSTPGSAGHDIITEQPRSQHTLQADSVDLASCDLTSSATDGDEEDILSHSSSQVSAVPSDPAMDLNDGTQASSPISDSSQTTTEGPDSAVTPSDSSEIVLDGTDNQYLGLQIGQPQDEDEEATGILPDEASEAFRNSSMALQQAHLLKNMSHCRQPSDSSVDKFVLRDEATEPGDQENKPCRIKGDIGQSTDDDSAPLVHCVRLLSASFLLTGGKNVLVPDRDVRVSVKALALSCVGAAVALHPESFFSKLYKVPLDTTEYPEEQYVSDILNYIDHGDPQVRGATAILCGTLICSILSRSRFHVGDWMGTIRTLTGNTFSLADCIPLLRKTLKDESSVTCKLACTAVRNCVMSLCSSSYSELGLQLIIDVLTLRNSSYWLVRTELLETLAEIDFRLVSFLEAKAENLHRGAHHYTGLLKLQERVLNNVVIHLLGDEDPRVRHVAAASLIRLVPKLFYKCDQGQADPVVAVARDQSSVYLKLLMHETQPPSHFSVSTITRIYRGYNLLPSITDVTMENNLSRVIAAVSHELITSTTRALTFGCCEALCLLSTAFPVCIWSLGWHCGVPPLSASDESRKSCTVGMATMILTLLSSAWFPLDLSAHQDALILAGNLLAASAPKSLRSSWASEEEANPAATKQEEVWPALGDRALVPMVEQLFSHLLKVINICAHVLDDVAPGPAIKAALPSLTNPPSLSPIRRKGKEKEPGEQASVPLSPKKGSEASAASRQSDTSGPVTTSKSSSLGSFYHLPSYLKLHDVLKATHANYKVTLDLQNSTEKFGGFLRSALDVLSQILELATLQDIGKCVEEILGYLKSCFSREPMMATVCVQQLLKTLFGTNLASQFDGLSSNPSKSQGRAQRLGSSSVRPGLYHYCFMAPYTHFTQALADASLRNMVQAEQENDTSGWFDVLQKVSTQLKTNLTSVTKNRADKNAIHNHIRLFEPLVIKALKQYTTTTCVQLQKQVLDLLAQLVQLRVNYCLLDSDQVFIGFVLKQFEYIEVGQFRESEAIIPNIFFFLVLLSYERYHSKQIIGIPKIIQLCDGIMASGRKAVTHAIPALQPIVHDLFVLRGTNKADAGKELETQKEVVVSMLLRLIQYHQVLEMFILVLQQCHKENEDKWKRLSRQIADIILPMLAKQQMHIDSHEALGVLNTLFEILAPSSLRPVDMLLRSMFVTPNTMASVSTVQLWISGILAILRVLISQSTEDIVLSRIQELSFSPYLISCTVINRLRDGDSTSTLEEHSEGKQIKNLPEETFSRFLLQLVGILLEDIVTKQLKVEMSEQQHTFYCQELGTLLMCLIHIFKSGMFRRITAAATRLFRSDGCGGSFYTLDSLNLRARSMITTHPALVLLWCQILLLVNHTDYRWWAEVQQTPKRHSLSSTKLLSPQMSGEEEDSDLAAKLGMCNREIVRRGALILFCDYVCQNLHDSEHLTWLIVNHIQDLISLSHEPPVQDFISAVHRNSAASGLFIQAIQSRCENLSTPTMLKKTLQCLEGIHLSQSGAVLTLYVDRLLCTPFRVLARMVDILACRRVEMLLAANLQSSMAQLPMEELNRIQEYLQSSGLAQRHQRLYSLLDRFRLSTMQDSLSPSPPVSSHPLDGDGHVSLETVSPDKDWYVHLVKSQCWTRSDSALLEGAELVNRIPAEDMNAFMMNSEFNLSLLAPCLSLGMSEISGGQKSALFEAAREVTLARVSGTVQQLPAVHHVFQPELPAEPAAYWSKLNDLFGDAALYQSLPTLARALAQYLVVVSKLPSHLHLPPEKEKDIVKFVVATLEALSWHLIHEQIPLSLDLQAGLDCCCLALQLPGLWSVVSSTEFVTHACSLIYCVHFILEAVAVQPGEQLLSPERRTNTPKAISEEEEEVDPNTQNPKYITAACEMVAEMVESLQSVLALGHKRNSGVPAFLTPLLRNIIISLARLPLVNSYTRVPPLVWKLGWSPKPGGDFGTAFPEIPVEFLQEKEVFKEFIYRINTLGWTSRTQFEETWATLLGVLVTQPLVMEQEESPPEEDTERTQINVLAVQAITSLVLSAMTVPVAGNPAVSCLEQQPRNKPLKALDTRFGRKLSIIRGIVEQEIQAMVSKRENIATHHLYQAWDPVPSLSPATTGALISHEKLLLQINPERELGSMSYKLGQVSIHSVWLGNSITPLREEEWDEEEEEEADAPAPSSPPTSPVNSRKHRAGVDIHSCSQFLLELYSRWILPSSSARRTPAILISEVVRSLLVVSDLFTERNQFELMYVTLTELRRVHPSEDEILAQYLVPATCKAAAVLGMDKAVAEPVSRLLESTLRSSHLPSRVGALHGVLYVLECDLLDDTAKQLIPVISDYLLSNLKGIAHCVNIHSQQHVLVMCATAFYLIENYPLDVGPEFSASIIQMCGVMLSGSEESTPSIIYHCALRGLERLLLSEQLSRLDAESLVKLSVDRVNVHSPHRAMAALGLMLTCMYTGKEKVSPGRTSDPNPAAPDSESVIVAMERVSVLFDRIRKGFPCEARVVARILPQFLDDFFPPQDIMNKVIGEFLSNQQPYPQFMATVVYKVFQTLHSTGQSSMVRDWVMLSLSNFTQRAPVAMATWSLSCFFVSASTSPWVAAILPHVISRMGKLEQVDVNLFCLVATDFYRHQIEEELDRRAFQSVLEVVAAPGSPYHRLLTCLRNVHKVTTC
Large screens that a line does not name were inactive. Rule as the data show it: active = inhibition above about 50%; inactive = the rest.

COc1ccc(NC(=O)N2CCc3cn(C)c4cccc(c34)C2)c(OC)c1	mHTT-CaM PPI inh 75
Cc1ccc(S(=O)(=O)N2CCN(C(=O)c3ccccc3)C2c2ccc(N(C)C)cc2)cc1 (stereo not drawn)	mHTT-CaM PPI inh 56.0
CCN(Cc1ccccc1)c1cc2c(c3c1ccn3C)C1CCC2O1 (stereo not drawn)	none
Cc1oc2c3c(ccc2c(=O)c1-c1ccccc1)OCN(CC1CCCO1)C3 (stereo not drawn)	none
OC[C@@H]1[C@@H](c2ccc(Cl)cc2)C(c2cccc(Cl)c2)=NN1c1ccccc1	mHTT-CaM PPI inh 74
Cc1ccc(-n2cc3c(c2-c2ccccc2)c(=O)n(C)c(=O)n3C)cc1	none
COc1cc([N+](=O)[O-])ccc1NC(=O)CCCOc1ccc(Cl)cc1	none
Cc1cc(C)c(S(=O)(=O)N2CCN(c3ccc([N+](=O)[O-])cc3)CC2)c(C)c1	none
O=c1oc2ccc(Cl)cc2nc1C=C(O)c1ccc(Br)cc1	none
O=C(NCCCc1ccccc1)C1CCCN(C(=O)c2ccccc2Cl)C1 (stereo not drawn)	none
N#C/C(=C\c1ccc(O)cc1O)c1nc2ccccc2[nH]1	mHTT-CaM PPI inh 72
O=C(CN1C(=O)c2ccccc2S1(=O)=O)N1CCCCC1	none
Cc1ccc(S(=O)(=O)NC(=O)NCc2c(Cl)cccc2Sc2ccc(Cl)cc2)cc1	none (no result: mHTT-CaM PPI inh)
CC(C)C(=O)NC(c1ccc(Cl)cc1)c1ccc2cccnc2c1O (stereo not drawn)	mHTT-CaM PPI inh 94.6
CC(C)NC(=O)c1nc2ccccn2c1-c1ccncc1	none
COc1ccc(Br)cc1/C=C1\C(=O)Nc2ccc(Br)cc21	none
Cn1c(=O)c2c(nc3n2CC(=O)N3c2ccc3c(c2)OCO3)n(C)c1=O	none
O=C(NCCN1CCN(c2cccc(C(F)(F)F)c2)CC1)C1(n2cccc2)CCCCC1	mHTT-CaM PPI inh 97
O=C(c1cccc(OCC2CCCN(C(=O)c3ccc(F)cc3F)C2)c1)N1CCCCC1 (stereo not drawn)	none
COc1ccc(OC)c(C2C(C(=O)Nc3ccccc3)=C(C)Nc3ncnn32)c1 (stereo not drawn)	none
Cc1c(-c2ccno2)cnn1C	none (no result: Pf apPOL block)
CC1=NN(c2ccccc2)C(=O)/C1=C\c1cc(C)n(-c2cccc([N+](=O)[O-])c2)c1C	none
Cc1ccc(N2CCN(C(C)C(=O)NCc3ccccn3)CC2)cc1C (stereo not drawn)	none
Cc1cc(NC(c2cccc([N+](=O)[O-])c2)c2ccc3cccnc3c2O)no1 (stereo not drawn)	mHTT-CaM PPI inh 100.0
Cc1cccc(C)c1Nc1c(-c2ccccn2)nc2ncccn12	mHTT-CaM PPI inh 100
O=C(c1ccc2c(c1)C1C=CCC1C(c1cccc([N+](=O)[O-])c1)N2)N1CCCCC1 (stereo not drawn)	mHTT-CaM PPI inh 81.3
Clc1ccc(OCCn2cnc3ccccc32)c(Cl)c1	none
Oc1ccc(O)c2c1C1c3ccccc3C2c2ccccc21	none
CSc1nsc(SC)c1C(=O)NCCCn1nc(C(F)(F)F)c(Cl)c1C	none (no result: Pf apPOL block)
Cc1cc(C)c(S(=O)(=O)n2cnc3ccccc32)c(C)c1	none
Cc1ccc(/C=C2\C(=O)Nc3ccc(Br)cc32)cc1	none
CCCCC(=O)NC(c1ccccc1)c1ccc2cccnc2c1O (stereo not drawn)	mHTT-CaM PPI inh 100.0
O=[N+]([O-])c1ccc2nc(/C=C/c3ccco3)[nH]c2c1	mHTT-CaM PPI inh 59.0
Cc1c(Cl)cccc1S(=O)(=O)N1CCCC(C)(C(=O)NCc2ccccc2)C1 (stereo not drawn)	mHTT-CaM PPI inh 64.6
Cc1cccc(NC(=O)c2cccc(Cn3cc(Cl)cn3)c2)n1	none
Cc1ccc(/C=C2\SC(N3CC(C)OC(C)C3)=NC2=O)o1 (stereo not drawn)	none
CCn1cnc2ccc(-c3noc(COc4ccccc4)n3)cc21	none
CCCCN(Cc1ccco1)C(=O)c1noc2c1CCCC2	none
O=C(c1nccc2ccccc12)N1CCC2(CC1)NC(=O)N(Cc1cccc(Cl)c1)C2=O	none
COc1cc2c(cc1OC)C(COc1ccc(F)cc1)N(C(=O)Cc1ccc(F)cc1)CC2 (stereo not drawn)	mHTT-CaM PPI inh 61.0
COc1ccccc1NC(=O)Cn1cnc2sc(C(=O)NCc3cccnc3)c(C)c2c1=O	none
CCCC(=O)NC(c1ccc(F)cc1)c1ccc2cccnc2c1O (stereo not drawn)	mHTT-CaM PPI inh 100.0
Cc1cccc(OCc2nc(-c3cccc(-c4ccnn4C)c3)no2)c1	none
Cc1ccc2nc(NC(=O)CSc3ccc(-c4ccco4)nn3)sc2c1	Pf apPOL block 74, mHTT-CaM PPI inh 85
Cc1cc(=O)n(CC(=O)N(C)c2ccccc2)c(N2CCCCC2)n1	none
CCN(CCNC(=O)c1cc(-c2cccnc2)nc2ccccc12)c1ccccc1	none
O=CNC1CCCc2c1[nH]c1ccc(Br)cc21 (stereo not drawn)	none
Cc1nc2c(C(=O)NC3CC3)cnn2c(C)c1Cc1ccc(F)cc1	mHTT-CaM PPI inh 64.0
O=C1OC(c2ccco2)=N/C1=C/c1cccc(F)c1	none
CCC(C)(C(=O)NC1CCCCC1)N(CC1CCCO1)C(=O)Cc1c[nH]c2ccccc12 (stereo not drawn)	mHTT-CaM PPI inh 58.0
Cc1ccc(C)c(N2CCN(Cc3ccc(-c4ccccc4[N+](=O)[O-])o3)CC2)c1	mHTT-CaM PPI inh 70
CCc1nc(-c2cccnc2N2CCCC(C(=O)NCc3ccccc3F)C2)no1 (stereo not drawn)	none
Oc1ccc(N2Cc3ccccc3C2)cc1	mHTT-CaM PPI inh 100
C[C@H]1[C@@H](OC(=O)Nc2cc(Cl)cc(Cl)c2)CC[C@@]23CCCN2C(=O)CCC[C@@H]13	none
COc1cc(-c2noc(C)n2)ccc1OCc1ccccc1	none
CCOC(=O)c1ccccc1NC(=O)N1CCC2(CC1)Nc1cc(F)ccc1-n1cccc12	mHTT-CaM PPI inh 50
COc1ccc(CC(=O)c2c(C)cc(O)cc2O)cc1	none
CCN(CC)C(=O)c1sc2cc(C)ccc2c1Cl	none
COc1ccc(NC(=O)C2CCCN(c3nccc4sc(C)cc34)C2)cc1OC (stereo not drawn)	mHTT-CaM PPI inh 71
COc1cccc(/C=C2\N=C(c3cccc(C)c3)OC2=O)c1	none
O=C(NCCN1CCCCC1)c1cccnc1N1CCNC(c2ccccc2)C1 (stereo not drawn)	none
CCNC(=O)c1cc2c(=O)n3cc(C)ccc3nc2n(C2CCCC2)c1=N	none
CCOC(=O)CCCN1C(=O)C(=Cc2ccc3c(c2)OCO3)SC1=S	none
CNc1nccc(N2CCC(CC(=O)N3CCN(c4cccc(C)c4)CC3)CC2)n1	none
O=C(CN1CC(c2nc(Cc3ccccc3)no2)C1)c1ccc(Cl)cc1	mHTT-CaM PPI inh 56.9
CC(C)C(=O)N1CCCC1c1nc2cc(-c3ccc(F)cc3F)ccc2o1 (stereo not drawn)	none
O=C(O)c1cc2ncccn2n1	Pf apPOL block 51.5
O=[N+]([O-])c1cccc(C2SCCN2S(=O)(=O)c2cccc(C(F)(F)F)c2)c1 (stereo not drawn)	none
COc1ccc([C@H]2C3C=CCC(c4ccccc4)C3C(=O)N2Cc2ccccc2)cc1Cl (stereo partly drawn)	none
COc1ccc(NC(=O)C2(N3C(=O)CC3c3ccc(OC(C)C)cc3)CCCCC2)cc1 (stereo not drawn)	none
CCn1cc2c3c(cccc31)CN(C(=O)c1ccccc1F)CC2	mHTT-CaM PPI inh 56
Clc1cccc(-c2cc3ccccn3c2)c1	mHTT-CaM PPI inh 63
Cc1ccc(NC(=O)N2CCCC2C(=O)NC2CC2)cc1 (stereo not drawn)	none
Cc1noc(CNC(=O)c2ccc(OCc3nc(-c4ccco4)cs3)cc2)n1	none
